Our source for the outcome and AC50 values is PubChem BioAssay (EPA / NIEHS).

Assay [1] is described as follows: ATG_ISRE_CIS: Attagene CIS-FACTORIAL HepG2 Assay for human Interferon Regulatory Factor 1 (IRF1) binding to an Interferon-Stimulated Response Element (ISRE) (AID 2282948). Conditions: HepG2 ISRE cis-reporter (Attagene), mRNA transcription readout; actives raise or lower the signal. The method, boiled down:
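Multiplexed mRNA reporter readout in human liver HepG2 cells: cis-element-driven reporters transfected, compound added for 24 h, transcripts amplified, fluorescently labelled and sized by capillary electrophoresis; curve fitting bidirectional against DMSO.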

The nature of assay [2]: ATG_M_32_CIS: Attagene CIS-FACTORIAL HepG2 Assay for M32 Transcription Factor (Internal Marker) (AID 2282949).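 Note: background control marker of the multiplexed CIS panel rather than a real target.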 The conditions noted are these: HepG2 Attagene cis-factorial M32 reporter, mRNA; actives raise or lower the signal. The procedure, abridged: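 HepG2 transfectants (cis-regulated reporter transcription units) dosed 24 h. Reporter mRNA by RT-PCR plus CE, analysed as gain or loss relative to DMSO.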

Assay [3] addresses Hepatocyte nuclear factor 6 (Homo sapiens) (UniProt Q9UBC0). The assay is described as follows: ATG_HNF6_CIS: Attagene CIS-FACTORIAL HepG2 Assay for human Hepatocyte Nuclear Factor 6 (HNF6) (AID 2282952). The conditions noted are these: HepG2 Attagene cis-factorial HNF6 reporter transcription; actives raise or lower the signal. The procedure, abridged:
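Readout: fluorescent reporter-transcript fragments resolved by capillary electrophoresis after RT-PCR, reflecting endogenous factor activity in transfected HepG2. Exposure 24 h. Gain or loss of signal fitted bidirectionally against DMSO.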

Assay [4] addresses Heat shock factor protein 1 (Homo sapiens) (UniProt Q00613). The assay is described as follows: ATG_HSE_CIS: Attagene CIS-FACTORIAL HepG2 Assay for human Heat Shock Transcription Factor 1 (HSE) (AID 2282953). The conditions noted are these: HepG2 HSE cis-reporter, Attagene RNA transcription; actives raise or lower the signal. The procedure, abridged:
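Endogenous transcription factor activity in transiently transfected HepG2, read as reporter mRNA by RT-PCR with fluorescent capillary electrophoresis after 24 h. Gain or loss of signal fitted versus DMSO baseline.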

Assay [5] can be described thus: ATG_MRE_CIS: Attagene CIS-FACTORIAL HepG2 Assay for human Metal Responsive Element (MRE) (AID 2282954). The conditions noted are these: HepG2 MRE cis-reporter transcription, Attagene multiplex; actives raise or lower the signal. The method, boiled down:
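Cells were transfected with cis-promoter reporter transcription units, then dosed for 24 h. RNA was reverse-transcribed, amplified, fluorescently labelled and resolved by capillary electrophoresis, and activity was fitted in both directions relative to DMSO.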

The nature of assay [6]: ATG_PBREM_CIS: Attagene CIS-FACTORIAL HepG2 Assay for human Phenobarbital-responsive Enhancer Module (PBREM) (AID 2282955). The conditions noted are these: HepG2 PBREM cis-reporter, Attagene multiplexed transcription; actives raise or lower the signal. The method, boiled down:
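Transfected liver-derived HepG2 cells exposed 24 h; PBREM reporter transcript quantified via RT-PCR and capillary electrophoresis, with activity in either direction referenced to DMSO.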

A short description of assay [7]: ATG_PXRE_CIS: Attagene CIS-FACTORIAL HepG2 Assay for human Pregnane X Receptor Element (PXRE) (AID 2282957). The conditions noted are these: HepG2 Attagene CIS-FACTORIAL PXRE reporter, mRNA; actives raise or lower the signal. The procedure, abridged:
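Read-out: fluorescence of reporter-specific RT-PCR products resolved by capillary electrophoresis, fitted bidirectionally relative to DMSO. Human HepG2 liver cells carried transfected cis-promoter reporter units and were exposed to chemicals for 24 h.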

The nature of assay [8]: ATG_PPRE_CIS: Attagene CIS-FACTORIAL HepG2 Assay for human Peroxisome Proliferator-activated Response Element (PPRE) (AID 2282958). Conditions: HepG2 PPRE cis-element reporter, Attagene transcription factor profiling; actives raise or lower the signal. The procedure, abridged: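 Measured endpoint: PPRE-controlled reporter mRNA, detected by RT-PCR and capillary electrophoresis fluorescence, from transiently transfected HepG2 cells 24 h after dosing. Curves fitted in both directions using DMSO baseline.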

Assay [9] in a line: ATG_Sox_CIS: Attagene CIS-FACTORIAL HepG2 Assay for human SRY-box transcription factor (SOX) (AID 2282960). Conditions: HepG2 Attagene cis-factorial SOX reporter, mRNA; actives raise or lower the signal. The procedure, abridged:
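Gain- or loss-of-signal endpoint, fitted bidirectionally with DMSO as negative control. Based on reporter mRNA from transfected HepG2 cells harvested 24 h post-treatment and quantified via RT-PCR and capillary electrophoresis.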

Assay [10] has as its target Transcription factor Sp1 (Homo sapiens) (UniProt P08047). Description: ATG_Sp1_CIS: Attagene CIS-FACTORIAL HepG2 Assay for human Specificity Protein 1 (Sp1) (AID 2282961). Conditions: HepG2 Sp1 cis-reporter transcription, actives raise or lower the signal. The method, boiled down:
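Endpoint reflects endogenous Sp1 transcriptional activity, not an exogenous fusion protein: HepG2 cells with transfected cis-regulated reporters, 24 h dosing, RT-PCR/capillary electrophoresis mRNA read-out, DMSO-normalised bidirectional fit.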

The target in assay [11] is Signal transducer and activator of transcription 3 (Homo sapiens) (UniProt P40763). The assay is described as follows: ATG_STAT3_CIS: Attagene CIS-FACTORIAL HepG2 Assay for human Signal Transducer and Activator of Transcription 3 (STAT3) (AID 2282963). Conditions: HepG2, Attagene cis-factorial STAT3 reporter transcription; actives raise or lower the signal. The procedure, abridged:
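HepG2, MRTU-transfected, 24 h dosing. RNA → RT → PCR → FAM label → HpaI → CE. Bidirectional fit vs DMSO.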

Assay [12] is described as follows: ATG_TA_CIS: Attagene CIS-FACTORIAL HepG2 Assay for human TA Basal Promoter (AID 2282964). Conditions: HepG2 Attagene CIS-factorial TA basal promoter reporter; actives raise or lower the signal. The method, boiled down:
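Background-control readout: TA basal promoter reporter mRNA, fitted in both directions relative to DMSO. Measured by RT-PCR and capillary electrophoresis 24 hours after treating HepG2 human liver cells transiently carrying multiplexed cis-regulated reporter constructs.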

The nature of assay [13]: ATG_TCF_b_cat_CIS: Attagene CIS-FACTORIAL HepG2 Assay for human T-Cell-Factor with beta-catenin (TCF/b-cat) (AID 2282965). The conditions noted are these: HepG2 TCF/beta-catenin cis-reporter transcription, actives raise or lower the signal. The method, boiled down:
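Using capillary electrophoresis as the read-out, labelled reporter cDNA fragments from transiently transfected HepG2 were sized and quantified. Exposure lasted 24 hours; activity in either direction was referenced to DMSO.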

Assay [14] deals with Hypoxia-inducible factor 1-alpha (Homo sapiens) (UniProt Q16665). Description: ATG_HIF1a_CIS: Attagene CIS-FACTORIAL HepG2 Assay for human Hypoxia Inducible Factor 1 (HIF1A) (AID 2282951). Conditions: HepG2 Attagene cis-factorial HIF1a reporter transcription; actives raise or lower the signal. The method, boiled down:
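Dosed 24 h, transfected HepG2 cells yielded total RNA whose reporter transcripts were RT-PCR-amplified and sized by capillary electrophoresis using fluorescent labelling; DMSO defined baseline, with gain and loss of signal both fitted.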

Assay [15] concerns the target Paired box protein Pax-6 (Homo sapiens) (UniProt P26367). The assay is described as follows: ATG_Pax6_CIS: Attagene CIS-FACTORIAL HepG2 Assay for human Paired Box 6 (PAX6) (AID 2282956). The conditions noted are these: HepG2 CIS-FACTORIAL PAX6 reporter transcription, RNA readout; actives raise or lower the signal. The procedure, abridged: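 Fluorescent RT-PCR products separated by capillary electrophoresis report PAX6-linked promoter mRNA in HepG2 cells 24 h post-dose. Curves fitted bidirectionally, DMSO as negative control.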

Assay [16] in a line: ATG_RORE_CIS: Attagene CIS-FACTORIAL HepG2 Assay for human RAR-related Orphan Receptor Element (RORE) (AID 2282959). The conditions noted are these: HepG2 Attagene cis-factorial RORE reporter, mRNA; actives raise or lower the signal. The procedure, abridged:
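Transiently transfected HepG2 reporter cells were treated 24 h. Reporter transcripts were detected by RT-PCR and capillary electrophoresis, with bidirectional fitting against DMSO.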

Assay [17] in a line: ATG_SREBP_CIS: Attagene CIS-FACTORIAL HepG2 Assay for human Sterol Regulatory Element Binding (SREBP) (AID 2282962). The conditions noted are these: HepG2 Attagene cis-factorial SREBP reporter, mRNA; actives raise or lower the signal. The method, boiled down:
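Endogenous factor activity is measured in HepG2 through multiplexed reporter units under cis-element control. Following a 24 h incubation, reporter transcripts are reverse-transcribed, PCR-amplified and sized by capillary electrophoresis; activity is fitted in both directions relative to DMSO.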

A short description of assay [18]: ATG_M_06_CIS: Attagene CIS-FACTORIAL HepG2 Assay for M06 Transcription Factor (Internal Marker) (AID 2282950). Conditions: HepG2 Attagene CIS-FACTORIAL M06 internal marker reporter; actives raise or lower the signal. The method, boiled down:
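Serves as a background control readout. Transfected HepG2 exposed to compounds for 24 h, then reporter transcripts quantified by fluorescent RT-PCR and capillary electrophoresis. Both directions fitted against DMSO baseline.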

Calls of active or inactive are those of the source. Rule for the calls: active = hit-call score of the fitted dose curve at least 0.9, where 1 is the maximum; inactive = score below 0.9.

Sequence of Transcription factor Sp1 (Homo sapiens) (P08047 whole entry, looked up, the tested form may be a part): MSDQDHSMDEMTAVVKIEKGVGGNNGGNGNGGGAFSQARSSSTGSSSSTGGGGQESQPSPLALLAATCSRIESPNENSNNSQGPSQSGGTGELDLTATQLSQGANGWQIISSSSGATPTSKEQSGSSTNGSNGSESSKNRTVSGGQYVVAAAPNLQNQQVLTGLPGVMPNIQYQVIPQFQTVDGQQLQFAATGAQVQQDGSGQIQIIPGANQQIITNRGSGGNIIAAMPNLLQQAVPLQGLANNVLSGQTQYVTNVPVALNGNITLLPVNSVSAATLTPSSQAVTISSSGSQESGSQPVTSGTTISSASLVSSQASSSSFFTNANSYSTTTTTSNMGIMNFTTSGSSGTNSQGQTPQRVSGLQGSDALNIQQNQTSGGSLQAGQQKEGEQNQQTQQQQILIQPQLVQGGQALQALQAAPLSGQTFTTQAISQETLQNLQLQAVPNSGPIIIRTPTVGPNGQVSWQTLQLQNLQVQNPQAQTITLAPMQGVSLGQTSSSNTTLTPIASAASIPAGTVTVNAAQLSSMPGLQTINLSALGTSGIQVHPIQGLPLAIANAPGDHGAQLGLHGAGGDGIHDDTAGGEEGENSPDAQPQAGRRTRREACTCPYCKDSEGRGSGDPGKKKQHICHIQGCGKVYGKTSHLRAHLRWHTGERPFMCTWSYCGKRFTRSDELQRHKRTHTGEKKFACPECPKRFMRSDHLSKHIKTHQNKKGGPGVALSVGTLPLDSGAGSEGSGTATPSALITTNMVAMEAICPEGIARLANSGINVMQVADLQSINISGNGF
Sequence of Paired box protein Pax-6 (Homo sapiens) (P26367 whole entry, looked up): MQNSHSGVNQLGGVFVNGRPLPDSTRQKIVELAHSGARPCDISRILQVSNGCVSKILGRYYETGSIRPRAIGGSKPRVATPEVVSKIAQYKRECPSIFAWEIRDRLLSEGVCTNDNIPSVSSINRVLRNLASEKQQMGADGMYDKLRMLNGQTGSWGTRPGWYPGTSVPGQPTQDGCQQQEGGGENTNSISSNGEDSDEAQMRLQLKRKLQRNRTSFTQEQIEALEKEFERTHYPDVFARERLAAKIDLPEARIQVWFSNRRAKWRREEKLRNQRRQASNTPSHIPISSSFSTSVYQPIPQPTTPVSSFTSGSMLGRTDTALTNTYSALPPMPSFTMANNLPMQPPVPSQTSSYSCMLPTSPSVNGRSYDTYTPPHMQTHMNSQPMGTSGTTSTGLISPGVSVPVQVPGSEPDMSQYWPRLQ
Sequence of Heat shock factor protein 1 (Homo sapiens) (Q00613 whole entry, looked up): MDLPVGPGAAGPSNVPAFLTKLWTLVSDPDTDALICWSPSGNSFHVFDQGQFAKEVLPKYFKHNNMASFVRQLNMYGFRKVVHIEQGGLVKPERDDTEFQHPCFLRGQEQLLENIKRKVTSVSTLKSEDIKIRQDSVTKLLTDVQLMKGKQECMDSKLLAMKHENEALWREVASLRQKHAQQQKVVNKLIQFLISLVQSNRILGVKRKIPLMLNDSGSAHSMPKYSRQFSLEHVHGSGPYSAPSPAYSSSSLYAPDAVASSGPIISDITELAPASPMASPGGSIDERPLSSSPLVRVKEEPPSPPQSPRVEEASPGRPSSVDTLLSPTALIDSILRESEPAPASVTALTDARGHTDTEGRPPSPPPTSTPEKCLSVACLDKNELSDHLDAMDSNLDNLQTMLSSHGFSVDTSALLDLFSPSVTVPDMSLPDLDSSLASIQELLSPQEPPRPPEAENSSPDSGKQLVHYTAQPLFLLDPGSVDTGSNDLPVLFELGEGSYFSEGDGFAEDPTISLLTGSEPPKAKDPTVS
Sequence of Signal transducer and activator of transcription 3 (Homo sapiens) (P40763 whole entry, looked up): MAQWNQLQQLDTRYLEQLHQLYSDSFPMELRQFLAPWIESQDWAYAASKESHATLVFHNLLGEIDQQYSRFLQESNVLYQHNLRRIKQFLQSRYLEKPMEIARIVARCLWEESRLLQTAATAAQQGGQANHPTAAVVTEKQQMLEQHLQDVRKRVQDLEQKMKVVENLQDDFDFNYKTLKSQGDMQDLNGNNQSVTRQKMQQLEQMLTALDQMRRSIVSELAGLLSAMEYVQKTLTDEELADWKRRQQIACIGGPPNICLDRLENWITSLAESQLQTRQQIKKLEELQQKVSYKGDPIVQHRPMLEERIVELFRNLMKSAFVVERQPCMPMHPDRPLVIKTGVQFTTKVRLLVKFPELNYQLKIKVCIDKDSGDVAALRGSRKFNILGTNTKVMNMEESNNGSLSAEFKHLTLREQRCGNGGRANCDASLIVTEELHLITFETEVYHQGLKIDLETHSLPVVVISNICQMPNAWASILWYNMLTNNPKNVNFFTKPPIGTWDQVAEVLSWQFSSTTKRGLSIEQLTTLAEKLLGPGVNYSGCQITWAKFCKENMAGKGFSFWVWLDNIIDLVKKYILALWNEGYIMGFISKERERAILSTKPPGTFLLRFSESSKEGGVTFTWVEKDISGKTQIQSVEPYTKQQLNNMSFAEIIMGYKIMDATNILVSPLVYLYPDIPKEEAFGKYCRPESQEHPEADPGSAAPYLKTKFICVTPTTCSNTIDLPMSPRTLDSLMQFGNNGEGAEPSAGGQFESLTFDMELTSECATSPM
Sequence of Hypoxia-inducible factor 1-alpha (Homo sapiens) (Q16665 whole entry, looked up): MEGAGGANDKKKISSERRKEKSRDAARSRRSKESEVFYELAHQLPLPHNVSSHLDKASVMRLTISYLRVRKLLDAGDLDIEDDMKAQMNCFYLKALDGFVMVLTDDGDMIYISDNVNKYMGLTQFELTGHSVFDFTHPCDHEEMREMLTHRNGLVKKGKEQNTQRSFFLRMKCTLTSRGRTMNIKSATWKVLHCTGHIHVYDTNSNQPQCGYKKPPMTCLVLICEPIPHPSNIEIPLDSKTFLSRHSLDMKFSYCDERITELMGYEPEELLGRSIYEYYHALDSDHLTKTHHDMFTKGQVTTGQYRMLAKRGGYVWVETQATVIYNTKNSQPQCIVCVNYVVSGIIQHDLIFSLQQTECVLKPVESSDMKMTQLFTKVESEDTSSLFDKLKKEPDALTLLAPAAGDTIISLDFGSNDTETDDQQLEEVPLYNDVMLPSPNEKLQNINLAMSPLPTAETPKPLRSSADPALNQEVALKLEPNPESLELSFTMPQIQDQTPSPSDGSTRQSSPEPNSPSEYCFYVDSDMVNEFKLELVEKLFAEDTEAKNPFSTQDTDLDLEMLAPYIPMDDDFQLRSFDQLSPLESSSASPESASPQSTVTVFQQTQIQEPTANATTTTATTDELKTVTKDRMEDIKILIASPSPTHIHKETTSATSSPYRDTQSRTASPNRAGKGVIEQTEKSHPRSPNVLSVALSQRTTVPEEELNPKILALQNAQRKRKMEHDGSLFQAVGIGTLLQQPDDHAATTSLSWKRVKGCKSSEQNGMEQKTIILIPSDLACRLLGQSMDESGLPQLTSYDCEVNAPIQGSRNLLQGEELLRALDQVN
Sequence of Hepatocyte nuclear factor 6 (Homo sapiens) (Q9UBC0 whole entry, looked up, the tested form may be a part): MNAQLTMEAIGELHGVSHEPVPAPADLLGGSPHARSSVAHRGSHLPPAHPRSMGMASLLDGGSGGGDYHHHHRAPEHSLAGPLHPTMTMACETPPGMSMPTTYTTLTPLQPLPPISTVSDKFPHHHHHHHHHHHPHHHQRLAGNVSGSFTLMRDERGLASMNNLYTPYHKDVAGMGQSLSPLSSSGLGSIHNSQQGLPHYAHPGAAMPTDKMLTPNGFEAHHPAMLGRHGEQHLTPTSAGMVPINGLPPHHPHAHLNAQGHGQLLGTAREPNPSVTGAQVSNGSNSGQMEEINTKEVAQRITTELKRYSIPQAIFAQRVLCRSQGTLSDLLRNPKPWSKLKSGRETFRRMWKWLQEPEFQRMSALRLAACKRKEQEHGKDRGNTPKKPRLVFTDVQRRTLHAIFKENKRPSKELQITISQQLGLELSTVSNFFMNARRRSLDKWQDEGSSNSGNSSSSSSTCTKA

For `CC(C)(CO)[C@@H](O)C(=O)NCCC(=O)O`, the result in [1], in assay [2], in assay [3], in [4], in assay [5] and in assay [6] was inactive. Besides, the molecule was called inactive in [8], in assay [9], in assay [10], in [11], in assay [12] and in assay [13]. In addition, in [7], the AC50 was 53.4 µM (active).
For `OCC(O)c1ccccc1` (centres undefined), the molecule was called inactive in assay [1], in assay [2], in [14], in [3], in assay [4] and in assay [5]. In addition, the molecule was classed as inactive in assay [15], in [7], in assay [16], in assay [9], in assay [17] and in [11]. In addition, the call in [13] was inactive.
As for `CCCC(=O)C(CC)Sc1ccoc1C` (centres undefined), the call in [1], in assay [2], in assay [18], in assay [14], in assay [3] and in assay [4] was inactive. The result in [5], in assay [6], in assay [15], in assay [9], in [10] and in assay [17] was inactive. Further, the result in assay [11], in [12] and in assay [13] was inactive. Besides, the AC50 in assay [7] is 5.68 µM (active).
Turning to `CCCCCCC(O)CCCCCCCCCCC(=O)O` (centres undefined), the call in assay [1], in [2], in assay [14], in assay [3], in [4] and in assay [5] was inactive. For the same molecule, the result in assay [6], in [15], in [7], in assay [16], in [9] and in assay [10] was inactive. The call in assay [17], in assay [11], in [12] and in assay [13] was inactive. For the same molecule, in assay [8], the AC50 was 18 µM (active).
For `Cc1[nH]c(=O)c(C#N)cc1-c1ccncc1`, the call in assay [1], in assay [2], in assay [18], in assay [3], in assay [4] and in [5] was inactive. The result in assay [6], in assay [7], in assay [8], in [16], in assay [9] and in [10] was inactive. In addition, the result in [17], in [11], in assay [12] and in [13] was inactive.
Consider `Cc1ncc([N+](=O)[O-])n1CCO`, for which the molecule was classed as inactive in [1], in assay [2], in assay [18], in [3], in [5] and in assay [6]. The molecule was classed as inactive in assay [15], in assay [7], in assay [8], in [16], in assay [9] and in [10]. Also, the outcome in assay [11], in assay [12] and in assay [13] was inactive.
With `O=C(O)c1cccnc1C(=O)O`, the molecule was classed as inactive in assay [1], in [2], in assay [18], in [3], in assay [4] and in [5]. For the same molecule, the molecule was called inactive in assay [15], in [7], in assay [16], in [10], in assay [17] and in assay [11]. For the same molecule, the molecule was classed as inactive in assay [12] and in assay [13].
